Source: PubChem (National Center for Advancing Translational Sciences (NCATS))
This is a sample that favours compounds with a hit; in the whole collection about 19% have one here.
HT1080-NT tox: kills 2HG-producing HT-1080-NT fibrosarcoma cells. HT-1080-NT fibrosarcoma viability, CellTiter-Glo ATP luminescence, 48 h. Potency, µM (series often up to 46.1 µM), hits mostly cytotoxic. 1.6% of 360,000 active. AID 686970;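 note: NT is the 2HG producing partner of a matched IDH1 knockdown line; nearly all actives have a fitted effect of over 55% in size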
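Toxicity toward the 2HG-producing NT line was scored as %Activity, normalised to DMSO and no-cell wells, from CellTiter-Glo luminescence after 48 hours' treatment.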
TDP1 cell noCPT: qHTS for Inhibitors of human tyrosyl-DNA phosphodiesterase 1 (TDP1): qHTS in cells in absence of CPT; 15% of 420,000 active; AID 686978, 2013; DT40 Tdp1-/- hTDP1 cells, no CPT, ATP luminescence, 48 h; Potency, µM (highest dose often 46.2 µM), actives largely listed as inhibitors; note: nearly all actives have a fitted effect of over 55% in size
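Seeded 400 DT40-hTDP1 cells/well (vehicle DMSO, no 20 nM CPT); pinned compounds; ≥48 hr at 37 °C; CellTiter-Glo luminescence as viability measure.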
KB-3-1 tox: KB-3-1 parental cell cytotoxicity. KB-3-1 viability, CellTiter-Glo ATP luminescence, 72 h. Potency, µM (top dose mostly 46.1 µM), hits mostly cytotoxic. 1.4% of 400,000 active; note: nearly all actives have a fitted effect of over 60% in size
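72 h, 37 °C compound treatment of KB-3-1 parental cells; CellTiter-Glo added, 10 min, luminescence read. Data corrected against DMSO-only plates and normalized before curve fitting.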
DT40 TDP1 CPT: growth inhibition of DT40 Tdp1-/-;hTDP1 cells with camptothecin (screen for TDP1 inhibitors). Potency, µM (doses to about 46.2 µM), actives largely listed as inhibitors. 12% of 420,000 active. chicken DT40 Tdp1-/-;hTDP1 cells + 20 nM CPT, ATP luminescence, 48 h; note: nearly all actives have a fitted effect of over 55% in size
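Chicken DT40 Tdp1-/- cells complemented with human TDP1, 400 cells/well, exposed to compounds plus 20 nM camptothecin for at least 48 h at 37 C; viability read as ATP content by CellTiter-Glo luminescence.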
KB-V1 MDR tox: KB-V1 MDR subline cytotoxicity. KB-V1 MDR cells viability, CellTiter-Glo, 72 h. Potency, µM (top dose mostly 46.1 µM), usual class: cytotoxic. 3.4% of 400,000 active. AID 1347076; note: nearly all actives have a fitted effect of over 60% in size
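Drug-selected KB-V1 cells, grown in DMEM lacking phenol red with 10% FBS, receive compound titrations; after three days at 37 degrees C, surviving cell ATP is quantified by CellTiter-Glo luminescence and responses normalized and curve-fitted.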
HT1080 IDH1KD tx: HT-1080 IDH1 knockdown cell toxicity (counter line) | AID 686971 | HT-1080 IDH1 knockdown viability, ATP luminescence, 48 h | 2% of 360,000 active | Potency, µM (titrated, usually from 46.1 µM), usual class: cytotoxic
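HT-1080-IDH1KD cells (IDH1 knocked down), 750/well in RPMI with 5% FBS, treated with compound 48 h at 37 degrees C. Viability by CellTiter-Glo luminescence, normalised to DMSO and no-cell wells; concentration-response curves classed.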
Each line names hits and unclear results; the compound was inactive in the other large screens. Calls come from the whole dose curve; as a rule, active = well fitted curve in the direction sought with a large enough effect; inconclusive = small, poorly fitted or top-dose-only effect, or another doubt; inactive = no such curve, though single readings can be large; an effect the other way counts as inactive or inconclusive.

Cc1cc2cc(CNC(=O)c3ccc(C)c([N+](=O)[O-])c3)ccc2[nH]1	TDP1 cell noCPT 10.3µM, DT40 TDP1 CPT 20.6µM
Cc1ccc(-n2ncc(C(=O)NCCCN3CCCCC3)c2C2CCN(C(=O)OC(C)(C)C)CC2)c(C)c1	TDP1 cell noCPT inconclusive, DT40 TDP1 CPT inconclusive (no result: HT1080-NT tox, HT1080 IDH1KD tx)
Cc1cccc(N2CCN(C(=O)C3CCN(S(=O)(=O)c4cccc5nsnc45)CC3)CC2C)c1 (centres undefined)	TDP1 cell noCPT 20.6µM, DT40 TDP1 CPT 23.1µM, KB-V1 MDR tox inconclusive
COc1cc(/C=N/NC(N)=S)cc(Br)c1OCc1ccccc1F	TDP1 cell noCPT 6.5µM, DT40 TDP1 CPT 6.5µM, KB-V1 MDR tox 18µM
CCCC(=O)OC1CC(C)N(C(=O)c2ccccc2)c2ccc(C)cc21 (centres undefined)	TDP1 cell noCPT 23µM, DT40 TDP1 CPT inconclusive, KB-V1 MDR tox inconclusive
Fc1ccccc1NC(=S)N1CCN(C/C=C/c2ccccc2)CC1	TDP1 cell noCPT inconclusive, KB-3-1 tox inconclusive, KB-V1 MDR tox 16.4µM
Cc1ccccc1Nc1nnc(-c2ccc(C)c(S(=O)(=O)NCC3CCCO3)c2)c2ccccc12 (centres undefined)	TDP1 cell noCPT 13µM, DT40 TDP1 CPT inconclusive (no result: HT1080-NT tox, HT1080 IDH1KD tx)
O=C(CSc1nc2ccsc2c(=O)n1Cc1ccccc1F)NCc1ccccc1	TDP1 cell noCPT inconclusive (no result: HT1080-NT tox, KB-3-1 tox, KB-V1 MDR tox, HT1080 IDH1KD tx)
Cc1cc(NC(=O)CCCSc2nc(-c3ccco3)cc(C(F)(F)F)n2)n(-c2ccccc2)n1	TDP1 cell noCPT 20.6µM, DT40 TDP1 CPT inconclusive, KB-V1 MDR tox 2.91µM, HT1080 IDH1KD tx inconclusive
CCc1cccc(NC(=O)C2CCN(S(=O)(=O)c3ccc4c(c3)CC(C)N4C(C)=O)CC2)c1 (centres undefined)	TDP1 cell noCPT 21µM, DT40 TDP1 CPT 16µM, KB-V1 MDR tox inconclusive
Cc1ccccc1-c1nc2c(c(SCc3cccc(Cl)c3)n1)Cc1c(CO)cnc(C)c1O2	DT40 TDP1 CPT inconclusive (no result: HT1080-NT tox, HT1080 IDH1KD tx)
Cc1ccc(C(C)C)c(OCC(=O)NNC(=O)Nc2ccccc2)c1	HT1080-NT tox inconclusive, TDP1 cell noCPT inconclusive
CN(C(=O)/C(N=Nc1cccc(C(F)(F)F)c1)=C(\O)C(F)(F)F)c1ccccc1	HT1080-NT tox 11µM, KB-V1 MDR tox inconclusive, HT1080 IDH1KD tx inconclusive
CCOc1ccc(N2C(=O)N(Cc3ccc(C)cc3C)c3ccccc3S2(=O)=O)cc1	TDP1 cell noCPT 16µM, DT40 TDP1 CPT inconclusive (no result: HT1080-NT tox, HT1080 IDH1KD tx)
Cc1ccccc1NC(=S)N=Nc1c(O)n(C)c2ccc(S(=O)(=O)N3CCOCC3)cc12	HT1080-NT tox inconclusive, TDP1 cell noCPT 7.3µM, KB-3-1 tox inconclusive, DT40 TDP1 CPT 8.2µM, KB-V1 MDR tox inconclusive, HT1080 IDH1KD tx 21µM
O=C(NC(c1ccc(F)cc1)c1ccc2ccccc2n1)C1CCN(Cc2ccc(Oc3ccccc3)cc2)CC1 (centres undefined)	TDP1 cell noCPT inconclusive, KB-3-1 tox inconclusive, DT40 TDP1 CPT inconclusive, HT1080 IDH1KD tx inconclusive
COc1ccc2cnnc(SCC(=O)Nc3ccc(C(C)=O)cc3)c2c1OC	TDP1 cell noCPT inconclusive, KB-V1 MDR tox 5.2µM
COc1cnc(N(C)C)nc1Sc1ccc(Cl)cc1	none
COc1ccccc1NS(=O)(=O)c1cc(NC(=O)c2ccco2)ccc1N1CCOCC1	TDP1 cell noCPT inconclusive, DT40 TDP1 CPT inconclusive, KB-V1 MDR tox inconclusive
O=c1oc(=S)oc2c1[C@H](c1ccc(Cl)cc1)O[C@H](C1CC1)C2	KB-V1 MDR tox inconclusive
Cc1ccccc1OCC(O)Cn1c(=N)n(CCN2CCOCC2)c2ccccc21 (centres undefined)	TDP1 cell noCPT inconclusive, DT40 TDP1 CPT inconclusive
COc1ccc(NC(=O)Nc2ccc(C)cc2OC(F)F)cc1OC	TDP1 cell noCPT 21µM, DT40 TDP1 CPT inconclusive
COc1ccc(C(=O)N(C)C2CCN(C)CC2)cc1S(=O)(=O)Nc1cc(Cl)ccc1Cl	none
CCOC(=O)N=Nc1c(O)n(Cc2ccccc2)c2ccccc12	TDP1 cell noCPT inconclusive, DT40 TDP1 CPT inconclusive
CCOC(=O)C1CCN(C(=O)Cn2nc(C)n3cccc3c2=O)CC1	none
